Results as given in the supplement of paper PMC10338343.
± gives the standard deviation.

What follows are sequences tested on EfPiwi piRISC loaded with L1MC piRNA (26 nt) (assay: pre-steady-state target cleavage rate (min^-1); auxiliary factor: 500 nM Ephydatia muelleri Gtsf1; guide: L1MC piRNA 5'p-UAACUAAAUACUAUGCAAGCUGUAGG; MIWI and MILI are mouse PIWI proteins and EfPiwi is from a freshwater sponge; tags in brackets are library labels; higher = faster piRNA-guided slicing of the target).
Method: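 Cleave-'n-Seq: a library of target RNAs (target site in constant flanks) at […] was incubated with 1 nM active freshwater sponge Ephydatia fluviatilis Piwi piRISC (synthetic 5'-monophosphorylated piRNA guide) with or without 500 nM EmGtsf1 at 33 °C for 1 min to 16 h. Uncleaved targets were sequenced and the pooled three trials fitted to a burst-and-steady-state model to give the pre-steady-state cleavage rate (min^-1). Sequence is the target site only. Fits with R² ≤ 0 are excluded.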

| Sequence | pre-steady-state target cleavage rate |
| --- | --- |
| UCCUGGAAGACCUUGCAUAGUAUUUAGUUA | 0.00668 ± 0.003 |
| UCCUGGAUGACCUUGGAUAGUAUUUAGUUA | 0.00325 ± 0.0032 |
| UCCUGGAUGUCGAUGCAUAGUAUUUAGUAA | 0.00329 ± 0.0032 |
| UCCUGGAUCACCUAGCAUAGUAUUUAGUUA | 0.00614 ± 0.004 |
| UCCUGCUACAGCUUGCAUACUAUUUAGUUA | 0.00755 ± 0.0026 |
| UCCUGGAUCAGGUUGCAUAGUUUUUAGUUA | 0.00481 ± 0.0024 |
| UCCUGGAUCAGCAAGCAUAGUAUUUAGUUA | 0.0107 ± 0.0038 |
| UCCUCCUUCAGCUAGCAUAGUAUUUAGUUA | 0.0131 ± 0.0046 |
| UCCUGGAUGUGCUUGCAUAGUAUUUAAUUA | 0.113 ± 0.038 |
| UCCUCCUACUGCUUGCAUAGUAUUUUGUUA | 0.0111 ± 0.0044 |
| UCCUGCUACUGCUUGCAUAGUAUUUAGUAA | 0.00464 ± 0.0016 |
| UCCUGCUACAGCUUGCAUAGUAUUUAGAAA | 0.00439 ± 0.0012 |
| UCCUGGAACAGCUUGGAUAGUAUUUAGUUA | 0.0302 ± 0.0072 |
| UCCUCCUCACAGCUUGCAUAGUAUUUAGUUA | 0.191 ± 0.046 |
| UCCUGCUACAGCUUGCAUAGUAUUUAGUA | 0.00529 ± 0.0019 |
| UCCUCCUACAGCUUGCAUAGUUUUUAGUUA | 0.00894 ± 0.003 |
| UCCUGCUACAGCUUGCAAAGUAUUUAGAUA | 0.00421 ± 0.0024 |
| UCCUGCUACAGCUUGCAUUGUAAUUAGUUA | 0.00519 ± 0.0025 |
| UCCUGGUACAGCUUGCAUAGUAUAAAGUAA | 0.00243 ± 0.0022 |
| UCCUGGAUCAGCUUGCAUACUAUUUAGUUA | 0.0114 ± 0.0021 |

| Sequence | pre-steady-state target cleavage rate |
| --- | --- |
| UCCUGGUACAGCUAGCAUAGUAAUUAGUUA | 0.00407 ± 0.0023 |
| UCCUCCUACUGCUUGCAUAGUAUUUAGUAA | 0.00527 ± 0.0023 |
| UCCUGCUACUGGUUGCAUAGUAUUUAGUUA | 0.0113 ± 0.0035 |
| UCCUCCUACAGCAAGCAUAGUAUUUAGUUA | 0.0493 ± 0.018 |
| UCCUGGAUGAGCAUGCAUUGUAUUUAGUUA | 0.00289 ± 0.0022 |
| UCCUGGUCCAGCUUGCAUAGUAUUUAGUUA | 0.0262 ± 0.007 |
| UCCUGCUACAGCUUGCAUAGUAUUUUGUAA | 0.00356 ± 0.0022 |
| UCCUGGAAGAGCUUGCAUAGUAUAUAGUUA | 0.0114 ± 0.0044 |
| UCCUGCUACAGCUUGCAUGUAUUUAGUUA | 0.00438 ± 0.0028 |
| UCCUCCUACAGCUUGCAUAGAUAUUUAGUUA | 0.00501 ± 0.0032 |
| UCCUGGAUGAGCUUGCAUAGUAUUUUCUAA | 0.00391 ± 0.0026 |
| UCCUGGUACAGCUACCAUAGUAUUUAGUUA | 0.00432 ± 0.0019 |
| UCCUGGAACACCUUGCAUAGUAUUUAGAUA | 0.0026 ± 0.0026 |
| UCCUGGAUCUGCUAGCAUAGUAUUUAGUUA | 0.0121 ± 0.0038 |
| UCCUCCUACAGCUUGCAUCGUAUUUAGUUA | 0.0492 ± 0.014 |
| UCCUCCUACAGCUUGCUUAGUAUUUAGUAA | 0.00594 ± 0.0027 |
| UCCUGGAUGUCGAACCAUAGUCUUUAGUUA | < 0.0001 |
| UCCUGGAUGUCGAACGUAUCUAUUUAGAAA [g4:g10:cont:t1A] | < 0.0001 |
| UCCUUCUACAGCUUGCAUAGUAUUUAGUUA | 0.119 ± 0.035 |
| UCCUGGUACAGCCUGCAUAGUAUUUAGUUA | 0.00984 ± 0.0036 |
